Assay outcomes from PubChem BioAssay.
A selection: hits, their analogues and other compounds. The true share with any hit is near 2.3%.
ATXN viability = cell viability loss in ATXN counter-screen; Potency, µM (series often up to 56.7 µM), hits mostly cytotoxic; actives 0.49% (n = 400,000); S2 cells (HEK-293 line with an ATXN2-luciferase reporter) viability, CellTiter-Fluor protease fluorescence, 24 h; AID 651635; note: nearly all actives have a fitted effect of over 40% in size
TGFb SMAD3 inh = blocks TGF-b signaling. HepG2 CAGA-GFP TGF-b/SMAD3 reporter, GFP fluorescence, 18 h; TGF-beta stimulated, 500 pg/mL final. actives 1.2% (n = 410,000). Potency, µM (series often up to 46.1 µM), most hits filed as inhibitors. AID 588855; note: nearly all actives have a fitted effect of over 65% in size
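First, reporter cells (HEPG2 CAGA-GFP) rested 2 h at 37 degrees C. Next, compounds were pinned in and TGF-beta added to 500 pg/mL final. After 18 h, GFP was imaged per cell and summed per well.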
HepG2 tox-1 = kills HepG2 cells in TGF-b inhibitor counter-screen; HepG2 CAGA-GFP viability, ATP luminescence, 18 h; Potency, µM (series often up to 46.1 µM), usual class: cytotoxic; actives 0.76% (n = 410,000)
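CellTiter-Glo luminescence gave cytotoxicity after 18 hours at 37 degrees C. The cells were HepG2 CAGA-GFP in 1% FBS DMEM, stimulated with 500 pg/mL TGF-beta after compound addition. %Activity was normalised to no-cell wells (complete cell-killing) and DMSO (no toxicity), and curves were fitted and classified.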
ATXN2 expr inh = ATXN2 expression inhibition; actives 0.72% (n = 360,000); AID 1745845; Potency, µM (series often up to 57 µM), actives largely listed as inhibitors; HEK-293 ATXN2-luciferase reporter, luminescence, 24 h; note: nearly all actives have a fitted effect of over 55% in size
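ATXN2-luciferase reporter cells (luciferase flanked by upstream and downstream ATXN2 gene portions) were treated 24 h at 37 °C with compounds at up to 57 uM. SteadyGlo luminescence gave expression; GF-AFC fluorescence gave viability.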
TGFb CAGA inh = confirmation of TGF-b signaling inhibitors in HepG2 reporter cells; shares compounds with TGFb SMAD3 inh; actives 63% (n = 1,600); Potency, µM (top dose mostly 46.1 µM), actives largely listed as inhibitors; HepG2 CAGA-GFP TGF-b reporter, GFP fluorescence, 18 h; cells stimulated with TGF-beta, 500 pg/mL; note: nearly all actives have a fitted effect of over 65% in size
HepG2 tox-2 = HepG2 cytotoxicity, TGF-b inhibitor counterscreen; shares compounds with TGFb SMAD3 inh; HepG2 CAGA-GFP viability, ATP luminescence, 18 h; cells stimulated with TGF-beta, 500 pg/mL; Potency, µM (titrated, usually from 46.1 µM), hits mostly inhibitors; actives 27% (n = 1,600); note: nearly all actives have a fitted effect of over 70% in size
TGFb CCL64 inh = orthogonal confirmation of TGF-b inhibitors in CCL64 cells. Potency, µM (titrated, usually from 46.1 µM), actives largely listed as inhibitors. CCL64 CAGA-GFP reporter, TGF-b stimulated, GFP fluorescence, 18 h. actives 41% (n = 1,600). shares compounds with TGFb SMAD3 inh. AID 720536; note: nearly all actives have a fitted effect of over 65% in size
COP TGFb inh = blocks TGF-b signaling in HepG2 COP reporter; shares compounds with TGFb SMAD3 inh; HepG2 COP-GFP TGF-b reporter, GFP fluorescence, 18 h; cells stimulated by added recombinant TGF-beta; Potency, µM (doses to about 46.1 µM), usual class: inhibitors; actives 3% (n = 1,600); AID 720537; note: nearly all actives have a fitted effect of over 70% in size
A number is an active result; i = inactive; ? = inconclusive; nt = no result shown; ! = a repeat was not active; [ ] = remark or other dose. Calls come from the whole dose curve; as a rule, active = well fitted curve in the direction sought with a large enough effect; inconclusive = small, poorly fitted or top-dose-only effect, or another doubt; inactive = no such curve, though single readings can be large; an effect the other way counts as inactive or inconclusive.

SMILES	ATXN viability	TGFb SMAD3 inh	HepG2 tox-1	ATXN2 expr inh	TGFb CAGA inh	HepG2 tox-2	TGFb CCL64 inh	COP TGFb inh
COc1ccccc1-c1cc(NC=O)c2ncc(-c3cccc(C(=O)N(C)C)c3)n2c1	?	7.9µM	i	i	5.2µM	i	?	i
CC[C@H](C)[C@@H]1OC(=O)[C@@H](C)[C@@H](CC)NC(=O)[C@H](C)N(C)C(=O)C(C)(C)C(=O)C(C)NC(=O)[C@H](Cc2ccccc2)N(C)C(=O)[C@H](C(C)C)N(C)C(=O)CNC(=O)[C@H](CC(C)C)N(C)C(=O)CNC1=O (stereo partly drawn)	?	3.5µM	i	i	7.3µM	?	5.8µM	i
CCS(=O)(=O)c1ncc(Cl)c(C(=O)Nc2ccc(S(=O)(=O)N(C)c3ccccc3)cc2)n1	20µM	3.5µM	4.5µM!	20µM	4.6µM	4.1µM	1.6µM	7.3µM
O=[N+]([O-])c1c(Nc2cccc(O)c2)cc(Cl)c2nonc12	10µM	3.5µM	3.5µM	?	2.9µM	3.3µM	2.9µM	4.6µM
O=C(O)CCCC[P+](c1ccccc1)(c1ccccc1)c1ccccc1	i	nt	nt	i	nt	nt	nt	nt
CC(Oc1ccccc1)C(=O)N[C@@H]1C(=O)N2C(C(=O)O)C(C)(C)S[C@H]12 (stereo partly drawn)	nt	i	i	nt	nt	nt	nt	nt
COc1ccc(-c2ccc(C(=O)Nc3cccc(NS(C)(=O)=O)c3)c3occc23)c(C)c1	?	16µM	i	?	10µM	?	23µM	i
Cc1ccc(Cl)cc1NC(=O)c1cc2ccccc2cc1O	i	3.5µM	i	nt	2.6µM	7.3µM	4.1µM	i
COc1cc(-c2ccc(C)cc2)cc2c1OCCN(C(=O)CCn1ccc(C)n1)C2	i	nt	nt	nt	nt	nt	nt	nt
O=C(CN1Cc2ccccc2OC(c2ccsc2)C1)N1CCN(Cc2ccc3c(c2)OCO3)CC1 (stereo not drawn)	i	nt	nt	nt	nt	nt	nt	nt
FC(F)(F)c1ccc(C2[C@H]3CN(Cc4ccc(-c5ccccc5)cc4)[C@H](c4ccccc4)C34CC2(c2cccnc2)C4)cc1 (stereo partly drawn)	i	?	i	i	nt	nt	nt	nt
O=C(O)CCN(CCC(=O)O)c1ccc(/C=C/c2ccnc3ccccc23)cc1	nt	i	i	nt	nt	nt	nt	nt
CC(C)NC(=O)N(C)C[C@H]1Oc2ccc(NS(=O)(=O)c3ccc(Cl)cc3)cc2CC(=O)N([C@@H](C)CO)C[C@@H]1C	i	?	i	i	i	i	i	i
COc1cc2cc(NC(C)=O)cc(NCc3ccccc3)c2cc1OC	i	i	i	i	nt	nt	nt	nt
Cn1c(=O)oc2cc(S(=O)(=O)NC3CCCc4ccccc43)ccc21 (stereo not drawn)	i	i	i	i	nt	nt	nt	nt
COc1cc(C(=O)c2ccc3c(c2)OCO3)cc(OC)c1OC	?	i	i	i	nt	nt	nt	nt
Cc1ccc(NC(=S)/N=C(\N)Nc2nc(C)c3cc(C)ccc3n2)c(C)c1	i	10µM	i	i	4.61µM	i	?	i
O=C(NCc1nnc2n1CCN(C(=O)/C=C/c1ccccc1)CC2)c1cccc(F)c1	i	nt	nt	nt	nt	nt	nt	nt
COc1cc(C2c3cc4c(cc3OC(NCCc3ccccc3)C2C)OCO4)cc(OC)c1OC (stereo not drawn)	i	?	i	i	?	i	16.4µM	i
Nc1ccc(C(=O)OCC(O)CO)cc1 (stereo not drawn)	i	nt	nt	i	nt	nt	nt	nt
O=[N+]([O-])c1cccc(N=Nc2ccc(O)cc2O)c1	?	2.51µM	i	?	11.6µM	8.2µM	5.8µM	i
CCOc1ccc(N(C)S(=O)(=O)c2ccc3c(c2)C(C)(C)C(=O)N3C)cc1	i	i	i	i	nt	nt	nt	nt
CCn1c(-c2ccccc2F)nc2cc(C(=O)NC(c3ccccn3)C(F)(F)F)cc(NC(C)=O)c21 (stereo not drawn)	i	nt	nt	nt	nt	nt	nt	nt
O=S(=O)(c1ccc(F)cc1)N1CCN(c2nc(-c3cccs3)nc3ccccc23)CC1	nt	i	i	nt	nt	nt	nt	nt
Cc1c(C(=O)N2CCN(Cc3ccc4c(c3)OCO4)CC2)sc2ncnc(N3CCN(c4ccccc4F)CC3)c12	?	5µM	i	nt	?	i	i	i
SMILES	ATXN viability	TGFb SMAD3 inh	HepG2 tox-1	ATXN2 expr inh	TGFb CAGA inh	HepG2 tox-2	TGFb CCL64 inh	COP TGFb inh
Cc1ccc(Nc2nc(NCc3cccs3)nc3ccsc23)c(C)c1	?	12.6µM	i	?	6.51µM	?	?	i
COc1cccc(-n2c(SC)nnc2C2CCN(CCC(C)c3ccc(C)o3)CC2)c1 (stereo not drawn)	i	nt	nt	nt	nt	nt	nt	nt
Cc1ccc2nc(/N=C(\N)NC(=O)NC3CCCCC3)nc(C)c2c1	28µM	10µM	i	?	12µM	?	16µM	i
CC(C)CN(C[C@@H](O)[C@H](Cc1ccccc1)NC(=O)O[C@H]1CO[C@H]2OCC[C@H]21)S(=O)(=O)c1ccc(N)cc1	nt	nt	nt	i	nt	nt	nt	nt
CCN(CC)C(=O)c1ccc(-c2cccs2)s1	i	i	i	i	nt	nt	nt	nt
Oc1ccc(CN2CCC(Cc3ccccc3)CC2)c2cccnc12	i	7.08µM	i	?	?	?	2.59µM	i
Cc1ccc2c(C)ccc(O)c2n1	i	7.1µM	i	i	i	i	i	i
Nc1ccc(Nc2ccccc2)c(Cl)c1	i	i	i	i	nt	nt	nt	nt
COc1ccccc1C(O)c1nccn1Cc1ccccc1 (stereo not drawn)	nt	i	i	nt	nt	nt	nt	nt
Cc1cccc(NC(=O)C(=O)NNC(=O)c2ccc(C(C)(C)C)cc2)c1	i	i	i	i	nt	nt	nt	nt
N#Cc1ccc(/C=C2\C=Cc3ccccc32)cc1	nt	i	i	nt	nt	nt	nt	nt
O=C(c1cnn(-c2nccc(-c3ccccc3F)n2)c1C1CC1)N1CCCCC1c1cccnc1 (stereo not drawn)	i	nt	nt	nt	nt	nt	nt	nt
O=C(NC[C@@H]1CC[C@@H](Cc2ccc(-c3ccccc3)cc2)O1)Nc1ccc(Br)cc1	?	11µM	i	?	21µM	i	i	i
CC(=O)Nc1c(Br)cc2c(c1Br)C(=O)c1ccccc1-2	?	i	i	i	nt	nt	nt	nt
